A number with no mark means an inactive call. How the calls were made is not given here.

The target in this experiment is Lethal factor (Bacillus anthracis) (UniProt P15917). The experiment can be described thus: Bacillus anthracis lethal factor inhibition, microsphere flow cytometry protease assay, validation at 10 µM (AID 588461). Particulars: multiplex microsphere protease cleavage assay, hits give high values. Background: A flow cytometer gives signals particle by particle.
The term inhibition denotes the relative decrease from the control value, in per cent. As to `COc1cc(C2C(C(C)=O)=C(O)C(=O)N2c2ccc(C)cc2)ccc1O` (stereo not given), the inhibition was 0%. With `Cc1nc2ccccc2n1CC(=O)NC1CCCC1` the figure was -4.4%; with `CCOC(=O)c1oc2cc(OCC(N)=O)ccc2c(=O)c1-c1ccc(OC)c(OC)c1`, 1.9%; with `COC(=O)c1ccccc1OCCOCCOc1cccc2ccc(C)nc12`, -4%. With `Cc1ccc2c(c1)c1c3n2CCCNC3CCC1` (stereo not given), the inhibition is 0.5%. The figure for `COc1ccc2c(CC(=O)NCC3CCC(C(=O)O)CC3)cc(=O)oc2c1` (stereo not given) is 3.6%. `Cc1ccc(SCC(=O)Nc2nccs2)cc1`: the inhibition is -5.6%.

With `Cc1ccc2c(c1)c1c3n2CCCN(Cc2ccccc2)C3CCC1` (stereo not given), the inhibition is -3%. On to `CC(C)Oc1ccc2c(=O)c(-c3ccccc3)coc2c1`, for which the inhibition was 6.8%.

For the compound `CO[C@@]1(NC(=O)Cc2cccs2)C(=O)N2C(C(=O)O)=C(COC(N)=O)CS[C@@H]21`, the inhibition is -10%. The figure for `C[N+](C)(C)CCCCCCCCCC[N+](C)(C)C` is -5.3%; for `COc1cccc(OC2OC3COC(C)(C)OC3C(O)C2NC(C)=O)c1` (stereo not given) it is 0.5%; for `N/C(=N/OS(=O)(=O)c1ccc([N+](=O)[O-])cc1)c1ccncc1` it is 1%. Regarding `COc1c2c(nc3occc13)C(CC=C(C)C)(OC)C(O)CC2` (stereo not given), the inhibition is -4.1%. With `COC1CCN(C(=O)c2ccc(OC3CCN(Cc4ccccn4)CC3)cc2)CC1` the figure was 0.5%. With `CSCCC(NC(C)=O)C(=O)Oc1ccc2c3c(c(=O)oc2c1)CCCC3` (stereo not given) the figure was -1.8%; with `CCN(CC)C(=S)SSC(=S)N(CC)CC`, -10.6%; with `CN1CCCC(OC(=O)c2ccc3c(c2)OCCO3)C1` (stereo not given), -2.2%. With `CC(CCc1ccccc1)NCC(O)c1ccc(O)c(C(N)=O)c1` (stereo not given) the figure was 0.1%; with `Cc1c(OCC(F)(F)F)ccnc1CS(=O)c1nc2ccccc2[nH]1` (stereo not given), -2.4%. For the compound `C[C@]12CC[C@@H]3c4ccc(O)cc4[C@@H](O)C[C@H]3[C@@H]1CC[C@@H]2O`, the inhibition is 0.8%.

On to `COc1cc(NS(=O)(=O)c2ccc(N)cc2)nc(OC)n1`, for which the inhibition was 0.1%.

For the compound `CCOc1ccccc1OCCOc1ccc(F)cc1`, the inhibition is 6.2%. In the case of `COc1ccc(-c2coc3c(CN4CCOCC4)c(O)ccc3c2=O)cc1`, the inhibition is 4.1%. The figure for `Cc1ccc2c(c1)C1CN(C)CCC1N2S(=O)(=O)c1ccc(Oc2ccc([N+](=O)[O-])cc2)cc1` (stereo not given) is 8.4%; for `O=c1cnn([C@@H]2O[C@H](CO)[C@@H](O)[C@H]2O)c(=O)[nH]1` it is 5.4%. On to `Cc1cn([C@H]2C=C[C@@H](CO)O2)c(=O)[nH]c1=O`, for which the inhibition was -0.8%. The figure for `O=C(Cc1cccc2ccccc12)N1CC[C@@]2(O)CCCC[C@H]2C1` is -5.4%; for `CC1(C)CC(NC(=O)C23CCC(C)(C(=O)C2=O)C3(C)C)CC(C)(C)N1` (stereo not given) it is -4.5%; for `c1cnc(N2CCN(Cc3ccc4c(c3)OCO4)CC2)nc1` it is -5.5%. With `c1ccc2c(c1)CCCC2C1=NCCN1` (stereo not given) the figure was 0.6%; with `CC12CCC(C(=O)Nc3ccccc3Br)(C/C1=N\O)C2(C)C` (stereo not given), -6.5%. With `C=CCc1cc(Cl)ccc1OCCOCCN(C)C`, the inhibition was -1.2%. The figure for `COCCn1c(/C=C/c2ccccc2)nc2ccccc21` is -3.4%; for `O=C(O)C1Sc2[nH]c(=O)sc2C2c3ccc(O)cc3OC(=O)C12` (stereo not given) it is -16.5%. With `COc1cc2cc(C(=O)O)n(C)c2c(OC)c1OC` the figure was 1.2%; with `CNS(=O)(=O)c1ccc(C)cc1`, -3.3%; with `COc1cc(/C=C/C(=O)O)cc(S(=O)(=O)NCCCO)c1OC`, 2.3%. The figure for `COc1cc2c(cc1OC)C(c1ccccc1)=NCC2` is 7%; for `Cc1cccc2c1CC(C)(C)N/C2=C\C(N)=O` it is -3.4%.

Source of the values: PubChem BioAssay.
